Source: PubChem BioAssay (NMMLSC)
An excerpt weighted towards active compounds, which were near 3.5% of everything screened.
BoNT A protease – BoNT/A light chain protease inhibitors, primary screen, biochemical, flow cytometry, MLPCN library; multiplex microsphere protease substrate cleavage; inhibition, % at 10 µM; 0.17% of 360,000 active
Anthrax LF inh2 – Bacillus anthracis LF protease inhibitors, primary screen, biochemical, multiplex microsphere, MLPCN library. inhibition, % at 10 µM. multiplex microsphere protease cleavage assay. 0.12% of 360,000 active
Target sequence (P15917 whole entry, looked up): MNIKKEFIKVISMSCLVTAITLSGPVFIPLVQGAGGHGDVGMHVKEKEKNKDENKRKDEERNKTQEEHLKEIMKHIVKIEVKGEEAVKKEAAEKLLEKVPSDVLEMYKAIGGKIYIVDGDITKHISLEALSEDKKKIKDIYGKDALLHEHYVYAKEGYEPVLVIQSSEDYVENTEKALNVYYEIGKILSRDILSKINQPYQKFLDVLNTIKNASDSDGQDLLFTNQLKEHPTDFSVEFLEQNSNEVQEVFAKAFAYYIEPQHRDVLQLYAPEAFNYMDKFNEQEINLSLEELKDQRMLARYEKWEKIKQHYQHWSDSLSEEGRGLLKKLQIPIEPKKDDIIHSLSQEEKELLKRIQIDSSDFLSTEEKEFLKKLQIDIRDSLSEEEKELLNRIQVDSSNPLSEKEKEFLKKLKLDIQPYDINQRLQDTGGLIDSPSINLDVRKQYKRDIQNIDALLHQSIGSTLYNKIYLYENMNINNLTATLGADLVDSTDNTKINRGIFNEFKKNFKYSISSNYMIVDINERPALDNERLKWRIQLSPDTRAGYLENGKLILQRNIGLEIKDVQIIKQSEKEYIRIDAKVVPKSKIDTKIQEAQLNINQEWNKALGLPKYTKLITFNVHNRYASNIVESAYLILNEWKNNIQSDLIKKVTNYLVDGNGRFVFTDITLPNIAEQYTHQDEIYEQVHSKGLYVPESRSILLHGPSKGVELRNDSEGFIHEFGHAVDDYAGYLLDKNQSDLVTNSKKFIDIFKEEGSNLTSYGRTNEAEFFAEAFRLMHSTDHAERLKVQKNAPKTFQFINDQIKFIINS
BoNT-F LC inh – BoNT/F light chain protease inhibitors, primary screen, biochemical, flow cytometry, MLPCN library; Botulinum neurotoxin type F light chain protease (Clostridium botulinum); Multiplex microsphere protease cleavage assay; inhibition, % at 10 µM; 0.22% of 360,000 active; in the data active means inhibition above about 35%, passing the limit was not always enough; inconclusive means no clear call, values can overlap the other calls
Bead autofluor – compound fluorescence in toxin protease inhibitor counterscreen. compound autofluorescence counterscreen, microsphere flow cytometry; stronger effect = higher value. fluorescence intensity (no concentration beside the values). 3.1% of 360,000 active. AID 624483; in the data active means fluorescence intensity above about 16000; inconclusive means no clear call, values can overlap the other calls
Large screens that a line does not name were inactive. Unless noted, no stated cut-off is given here; in the data, active means inhibition above about 30%; inconclusive means no clear call, values can overlap the other calls; inactive means below that.

O=C(Cc1ccc(F)cc1)Nc1nccs1	BoNT-F LC inh 42
CN(C)C(=C(C#N)C#N)N1CCN(c2ccc(Cl)c(Cl)c2)CC1	Bead autofluor 20347
COC(=O)c1cc(OC)c(OC)cc1NC(=S)N1CCCC(CO)C1 (configuration not stated)	Bead autofluor 22143
COc1ccccc1S(=O)(=O)N(C)C[C@@H]1OCc2cnnn2CCCC(=O)N([C@@H](C)CO)C[C@@H]1C	none
Cc1occc1C(=O)N1CCN(C(c2ccccc2)c2ccccc2)CC1	Bead autofluor 22960
Cc1ccc(Sc2nnc(Cc3ccccc3)c3ccccc23)cc1	BoNT A protease inconclusive, Bead autofluor 22795
CCOc1ccccc1OCCCC(=O)Nc1cc(S(=O)(=O)N2CCCCC2)ccc1C	none
C=CCn1c(CCNC(=O)c2cccs2)nnc1SCC(=O)c1cccc([N+](=O)[O-])c1	none
O=C(COc1ccc(-c2nnco2)cc1)N1CCOCC1	none
CN(C)c1ccc(/C=C/c2cc[n+](C)cc2)cc1	Bead autofluor 16151
COc1ccc(NC(=O)CCCN2C(=O)C3CC=CCC3C2=O)cc1 (configuration not stated)	none
Cc1cccc2sc(=S)[nH]c12	none
S=c1[nH]nc(COc2ccc(Cl)cc2)o1	BoNT A protease inconclusive, Bead autofluor 19965
COc1ccc(OCCCC(=O)Nc2cc(Cl)ccc2-n2cncn2)cc1	Bead autofluor 17700
O=C(NNC(=O)C1CCCO1)c1ccc(Cl)cc1 (configuration not stated)	BoNT-F LC inh 36.9
C=CCSc1nc2c(cc1C#N)CCC2	BoNT A protease inconclusive, Bead autofluor 21788
COc1cccc(-c2nc(CS(=O)CC(=O)N3CCC4(CC3)OCCO4)c(C)o2)c1 (configuration not stated)	BoNT A protease inconclusive, Bead autofluor 21075
Cc1cc(C)c2cc(CN(CCCO)S(=O)(=O)c3ccccc3F)c(=O)[nH]c2c1	none
COCc1[nH]nc2c1C(c1ccnc3ccccc13)C(C#N)=C(N)O2 (configuration not stated)	Bead autofluor 16149
O=C(CCN1C(=O)C2CC=CCC2C1=O)Nc1nc(-c2ccc(F)c(F)c2)cs1 (configuration not stated)	none
Cc1ccccc1N1C(=O)CC(=O)NC1=O	Bead autofluor 21951
CCOC(=O)N1CCN(C(=O)C(=O)c2cn(CC(=O)N3CCCCCC3)c3ccccc23)CC1	none
CN1CCN(S(=O)(=O)c2ccc(-c3ccc(Cl)cc3)cc2)CC1	Bead autofluor 20018
CC(CNC(=O)CC[C@H]1O[C@@H](n2ccc(=O)[nH]c2=O)[C@H](O)[C@@H]1O)c1ccccc1 (some centres not stated)	none
O=C(Nc1cccc2cccnc12)c1csc(COCCO)n1	none
CCN1CCN(c2oc(-c3ccc(OC)cc3)nc2C#N)CC1	Bead autofluor 16578
CCOC(=O)C1(C)CCCN1C(=O)c1cccs1 (configuration not stated)	none
Cc1ccc(Cl)cc1N(Cc1ccc(C(=O)NCc2cccnc2)cc1)S(=O)(=O)c1ccccc1	BoNT A protease inconclusive, Bead autofluor 22366
N#CC(c1ccc(Cl)cc1)c1ccc2c(C(F)(F)F)cc(C(F)(F)F)nc2n1 (configuration not stated)	none
COc1ccc(/C=C2\C(=O)NCC(=O)N2C)cc1	Anthrax LF inh2 34, BoNT-F LC inh 88
COc1ccc(C2CC(c3ccc([N+](=O)[O-])cc3)=NN2C(=O)c2ccccc2)cc1OC (configuration not stated)	none
CCOC(=O)CSC1=C(C#N)C(c2ccccc2Cl)C(C(=O)OC)C(=O)N1 (configuration not stated)	Bead autofluor 20786
Cc1ccc(N(CC(=O)N2CCN(C3CCCCC3)CC2)S(=O)(=O)c2cccnc2)cc1	BoNT A protease inconclusive, Bead autofluor 21207
CC(NC(=O)c1ccc2c(c1)OCCO2)C(=O)O (configuration not stated)	none
CCc1nc(N2CCCCC2C)c2oc3ccccc3c2n1 (configuration not stated)	Bead autofluor 19411
CC(C)CCNC(=S)NC1CCCC1	Bead autofluor 20284
CCn1c2ccccc2c2cc(NC(=O)c3cc(C)on3)ccc21	none
CCCc1ccc(Oc2cc(N3CCOCC3)nc(-c3ccccc3)n2)cc1	Bead autofluor 23308
Cc1ccccc1NC(=O)Cc1nc(CSc2nnc(C3CCCCC3)n2N)cs1	Bead autofluor 22506
Cc1cc(C(=O)CSc2n[nH]c(N)n2)c(C)n1-c1ccc(F)cc1	BoNT A protease inconclusive, Bead autofluor 22336
C[C@H](CO)N1C[C@H](C)[C@H](CN(C)C(=O)c2ccccc2F)Oc2ncc(Br)cc2C1=O	none
CC(C)NC(=O)Cn1nc(C(F)(F)F)c2c1CCC2	Bead autofluor inconclusive
Cc1cc(Cl)ccc1NC(=O)COC(=O)c1cc([N+](=O)[O-])ccc1N1CCOCC1	Bead autofluor 49183
Cc1ccccc1-c1noc(C23CC4CC(CC(C4)C2)C3)n1	Bead autofluor 21714
O=[N+]([O-])c1ccc(/C=N/n2cnc3ccccc32)s1	none
CCc1c(C)nc(SCC(=O)Nc2c(C)n(C)n(-c3ccccc3)c2=O)[nH]c1=O	Bead autofluor 21804
CCOC(=O)CCCN(c1[nH]c(C)c(C)c1C#N)S(=O)(=O)c1ccc(C)cc1	none
CCC1NC(=O)c2cccnc2-n2c1nc1ccc(F)cc1c2=O (configuration not stated)	none
CCNc1ccc(S(=O)(=O)N(C)C)cc1NCC(=O)Nc1ccccc1F	none
COc1ccc(/C=N/OC/C(O)=C(\C#N)c2nc3ccccc3[nH]2)cc1	Bead autofluor 22111
O=C1Nc2ccccc2C12Nc1ccccc1-c1nc3ccccc3n12 (configuration not stated)	none
N/C(=N\OC(=O)Cc1ccc(-c2ccccc2)cc1)c1cccc([N+](=O)[O-])c1	Bead autofluor 16257
COc1ccc(NC(=O)C2(C)CCCN(C(C)C)C2)cc1OC (configuration not stated)	none
CC[C@H](C)NC(=O)CCCCCn1c(=S)[nH]c2c([nH]c3ccc(OC)cc32)c1=O	none
O=Cc1c[nH]c2ccc(S(=O)(=O)N3CCCCC3)cc12	none
Cc1cccc(NC(=S)NCc2ccccc2Cl)c1C	BoNT-F LC inh 37.1
Cc1ccc(S(N)(=O)=O)c(C)c1N1CCCC1=O	none
COc1cccc(C(O)c2nc(-c3cnn(C)c3)cs2)c1 (configuration not stated)	none
CC1(Oc2ccc(Cl)cc2)CCN(Cc2ccc(-c3ccccn3)cc2)C1 (configuration not stated)	none
COC(=O)C(C)N(C(=O)c1ccc(C(=O)c2ccccc2)cc1)c1c(C)cccc1C (configuration not stated)	none
Cc1ccc(-c2nc(CSCC(=O)NCCN3CCN(Cc4ccccc4)CC3)c(C)o2)cc1	Bead autofluor 17085
Cc1cc(C)n(-c2nc3ccccc3c(=O)n2OCC(N)=O)n1	Bead autofluor 21858
